Compounds with a hit are over-represented: about 4.8% of the library has one in this group of screens.
Wee1 stabilizer: inhibitors of human Wee1 degradation; P30291; HeLa Luc-Wee1K328M stability, luciferase luminescence; 100% = proteasome inhibitor MG132 effect; reporter increase, % at 5 µM; actives 1.2% (n = 220,000);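 active = activation above the mean of all tested compounds plus 3 SD, set per screening run, cut at about 8.8% in these data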;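 note: cells exposed to compound for 20 h before luminescence read; 0% = DMSO alone and 100% = MG132 at 30 µM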
Target sequence (P30291 whole entry K328M): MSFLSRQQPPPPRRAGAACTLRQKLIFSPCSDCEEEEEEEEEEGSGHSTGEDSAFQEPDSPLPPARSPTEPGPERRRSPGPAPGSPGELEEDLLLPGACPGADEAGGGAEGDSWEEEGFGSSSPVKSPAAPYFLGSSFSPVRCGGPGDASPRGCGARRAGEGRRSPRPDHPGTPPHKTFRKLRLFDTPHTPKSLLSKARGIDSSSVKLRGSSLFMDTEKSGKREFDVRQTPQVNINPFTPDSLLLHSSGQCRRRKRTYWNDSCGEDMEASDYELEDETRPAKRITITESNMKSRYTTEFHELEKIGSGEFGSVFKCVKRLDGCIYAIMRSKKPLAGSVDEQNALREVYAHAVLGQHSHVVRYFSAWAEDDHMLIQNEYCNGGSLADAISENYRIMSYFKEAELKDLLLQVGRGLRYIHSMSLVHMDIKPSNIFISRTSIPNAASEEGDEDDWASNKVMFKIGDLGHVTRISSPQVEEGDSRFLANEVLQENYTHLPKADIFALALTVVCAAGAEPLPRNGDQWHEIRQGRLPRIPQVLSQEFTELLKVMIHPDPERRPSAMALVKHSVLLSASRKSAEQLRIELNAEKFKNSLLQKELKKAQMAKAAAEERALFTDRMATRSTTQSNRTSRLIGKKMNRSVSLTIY
APP 5'UTR act: activates APP 5'UTR luciferase reporter | SH-SY5Y APP 5'UTR luciferase reporter, luminescence; zero percent = DMSO vehicle wells | activation, % at 2 µM | actives 1% (n = 190,000);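 active = activation above a set limit, based on mean plus 3 SD of controls, cut at about 140% in these data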
Hsp70 activator: transcriptional activators of Hsp70. HeLa Hsp70 promoter luciferase reporter, luminescence; scaled: vehicle 0, proteasome-inhibitor control 100%. activation, % at 10 µM. actives 0.04% (n = 200,000). AID 1203;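 active = activation above the mean across all tested compounds plus 3 SD, cutoff set per campaign, cut at about 5.5% in these data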;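 note: 100% = MG132 at 30 µM as the positive control and 0% = DMSO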
STAT1 activator: STAT1 signaling activation; NIH 3T3 STAT1-luciferase reporter, IFN-gamma, luminescence; 100% = IFN-gamma alone, no compound; activation (% of control), % at 5.5 µM; actives 2.6% (n = 200,000); AID 932;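 active = activation above the screen-wide mean activation plus 3 SD, cut at about 130% in these data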;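 note: raw ratio to IFN-gamma control signal so 100% means no change and 0% no light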
NF-kB neuron act: raises NF-kB expression in human neuronal cells | NF-kB reporter expression; hits give high values | fold change at 12.5 µM | actives 1.6% (n = 190,000) | AID 1239; in the data active = fold change above about 3.3
APP 5UTR inh: APP translation inhibition | SH-SY5Y APP 5'UTR-luciferase reporter, luminescence | inhibition, % at 2 µM | actives 0.82% (n = 190,000);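 active = inhibition above a set limit, derived from the sample mean plus 3 SD, cut at about 45% in these data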
An asterisk follows results filed as active; x = not tested or not shown.

SMILES	Wee1 stabilizer	APP 5'UTR act	Hsp70 activator	STAT1 activator	NF-kB neuron act	APP 5UTR inh
O=C(COC(=O)/C=C/c1ccco1)Nc1ncc(Cl)cc1Cl	-2.8	1.7	-0.1	96.4	1.09	-1.7
CCOC(=O)C(C)Sc1ncnc2c1nnn2-c1ccc(F)cc1 (centres undefined)	0.2	10.2	0.5	131.9*	1.76	-10.2
COC(=O)c1ccccc1NC(=O)COc1ccccc1[N+](=O)[O-]	2.6	10.2	0.0	100.7	0.73	-10.2
C=CCNC(=S)Nc1ccc(C)cc1[N+](=O)[O-]	9.1*	-8.9	0.5	101.8	x	8.9
Cc1ccoc1C(=O)Nc1ccc(CC(=O)O)cc1	-2.1	-78.9	-0.5	75.2	0.58	78.9*
Cc1ccc(C(=O)N/N=C\c2ccccn2)cn1	10.7*	x	x	x	x	x
COc1ccc(CCN2CC(O)=C(c3nc4ccccc4c(=O)[nH]3)C2=N)cc1OC	2.1	-6.3	0.1	107.4	1	6.3
S=c1[nH]nc(-c2ccc(Br)cc2)n1Cc1ccccc1	2.2	-17.7	-0.3	105.9	1.03	17.7
Cc1ccc(C2(C)NC(=O)N(CC(=O)NCCC3=CCCCC3)C2=O)cc1 (centres undefined)	2.1	6.4	-0.1	95.0	1.13	-6.4
Cc1ccc(-c2csc(NC(=O)CN3C(=O)CCC3=O)n2)cc1	-0.8	3.5	-0.1	102.5	1.25	-3.5
Cc1ccsc1/C=N/NC(=O)c1ccccn1	1.7	84.7	0.0	148.0*	2.55	-84.7
O=C(OCC(=O)N1CCCCC1)c1cc2ccccc2cc1O	0.3	19.3	-0.1	99.4	1.64	-19.3
O=C(N/N=C/c1ccccc1)c1n[nH]c2c1CCCC2	0.0	105.3	-0.2	101.9	1	-105.3
CCOC(=O)c1c(NC(=O)CSc2nc3ccccc3o2)sc(C(C)=O)c1C	-3.4	31.9	-0.3	94.8	1.21	-31.9
CSC1=NC(C(Cl)(Cl)Cl)N=C(c2ccc(C)cc2)N1 (centres undefined)	7.9	-70.8	-0.3	94.5	1.06	70.8*
COc1ccc(NC(=O)COC(C)=O)cc1Cl	-1.9	5.1	-0.4	110.3	1.09	-5.1
CC1Cn2c(nnc2C23CC4CC(CC(C4)C2)C3)S1 (centres undefined)	0.1	12.3	-0.4	102.7	1.2	-12.3
COc1ccc(N/C=C/C(=O)c2ccc(OC)c(OC)c2)cc1	-0.1	x	x	x	x	x
CCN(CC)c1ccc(/C=N\NC(N)=O)cc1	-2.8	30.7	-0.4	103.9	1.21	-30.7
CCC(CC)NC(=O)c1cc2c(C)nn(Cc3ccccc3Cl)c2s1	-3.4	-1.9	-0.3	99.9	0.87	1.9
CCCCCOc1ccc(CN2CCOCC2)cc1Cl	1.6	144.0*	-0.1	115.5	1.95	-144.0
CSc1ccc(C(=O)C2CCCN(C(=O)c3csc(C(C)=O)c3)C2)cc1 (centres undefined)	0.3	3.3	-0.3	100.3	1.28	-3.3
Cc1nn(C)c(C)c1CN(C)S(=O)(=O)c1ccc2ccccc2c1	-0.4	-47.3	0.0	68.8	0.81	47.3*
CN(C)c1oc(-c2cccs2)nc1C#N	-3.2	13.4	-0.3	102.1	1.26	-13.4
N#C/C(=N\Nc1ccccc1)C(=N)N1CCOCC1	6.8	19.7	-0.1	111.1	1.52	-19.7
SMILES	Wee1 stabilizer	APP 5'UTR act	Hsp70 activator	STAT1 activator	NF-kB neuron act	APP 5UTR inh
COc1cc(/C=C(\C#N)c2ccccn2)ccc1OCC(=O)Nc1c(Cl)cccc1Cl	-3.5	14.6	-0.3	99.5	1	-14.6
CCSc1nnc(NC(=O)c2ccc3c(c2)OCO3)s1	1.1	53.0	-0.3	118.5	3.35*	-53.0
Cc1ccc(C(=O)Nc2ncc(Cc3ccc(SC(F)F)cc3)s2)cc1	-0.7	-92.6	-0.1	101.0	3.17	92.6*
C[C@H]1O[C@@H](O[C@H]2[C@@H](O)C[C@H](O[C@H]3[C@@H](O)C[C@H](O[C@H]4CC[C@@]5(C)[C@H](CC[C@@H]6[C@@H]5C[C@@H](O)[C@]5(C)[C@@H](C7=CC(=O)OC7)CC[C@]65O)C4)O[C@@H]3C)O[C@@H]2C)C[C@H](O)[C@@H]1O	-3.4	-94.2	-0.6	126.0	0.75	94.1*
Oc1cc2ccccc2cc1-c1n[nH]c(=S)o1	8.9*	-2.8	0.9	110.6	1.01	2.8
Cc1cccc(Oc2coc3cc(OC(=O)c4cccs4)ccc3c2=O)c1	10.6*	30.2	-0.2	113.8	1.57	-30.2
Cc1cc([N+](=O)[O-])nn1CC(=O)NNC(=S)Nc1ccc([N+](=O)[O-])cc1	-1.6	0.4	-0.3	94.6	1.11	-0.4
O=C(CCCc1cccs1)Nc1ccc2c(c1)OCO2	0.8	161.8*	0.1	134.5*	4.22*	-161.8
Cc1cccc(Nc2nc(N)c([N+](=O)[O-])c(N3CCN(C)CC3)n2)c1	3.9	31.7	-0.1	99.9	0.6	-31.7
